Laboratory results taken from PubChem BioAssay.
Calls of active or inactive are those of the source.

How the values were obtained:
[1] = small molecules captured by biotinylated probe aFSTL3 – biochemical, small-molecule microarray, fluorescence 635/667, stem cell growth factor project, primary screen (AID 1064); details: higher = more signal;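 note: measures binding of the biotinylated anti-FSTL3 antibody to printed compounds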
[2] = binders from COS7 lysate, DM2A8 probe, primary screen, torsin A project, cell lysate, small-molecule microarray, fluorescence 635/667 (AID 1065); details: higher = more signal, COS7 lysate expressing mutant human TOR1A
[3] = small molecules captured by biotinylated probe aFGF2 – biochemical, small-molecule microarray, fluorescence 635/667, stem cell growth factor project, primary screen (AID 1067); details: higher = more signal;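 note: measures binding of biotinylated aFGF2 protein to printed compounds on slides; z-score merges feature fluorescence and signal-to-noise across triplicate slides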
[4] = small molecules captured by biotinylated probe aFGF10 – biochemical, small-molecule microarray, fluorescence 635/667, stem cell growth factor project, primary screen (AID 1071); details: higher = more signal;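 note: score merges 667 nm spot intensity and signal to noise from triplicate slides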
[5] = biological target: Neurogenic locus notch homolog protein 2 (Homo sapiens) (UniProt Q04721); experiment: small molecules binding Notch2 protein – biochemical, small-molecule microarray, 635 nm fluorescence, stem cell growth factors, primary screen (AID 1073); details: higher = more signal
[6] = biological target: Pro-neuregulin-1, membrane-bound isoform (Homo sapiens) (UniProt Q02297); experiment: small molecules binding neuregulin-1 protein – biochemical, small-molecule microarray, fluorescence 635/667, psychiatric disease protein project, primary screen (AID 1075); details: NRG1 binding, 635 nm fluorescence, higher = more signal;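 note: score combines 667 nm spot fluorescence with signal to noise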
[7] = system: Neuregulin-1 EGF-like domain; experiment: small molecules binding NRG1 EGF domain – biochemical, small-molecule microarray, 635 nm fluorescence, primary screen (AID 1081); details: higher = more signal;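 note: binding of the protein to compounds printed on small-molecule microarray slides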
[8] = FRG1 expression reporter modulators in myotubes – cell-based, C2C12 myotubes, firefly/Renilla luciferase, luminescence, FRG1 inhibition for FSHD, primary screen (AID 1084); details: FRG1 promoter luciferase, higher = more signal, called active from +8 up or from −8 down
[9] = small molecules captured by biotinylated probe aFST – biochemical, small-molecule microarray, fluorescence 635/667, stem cell growth factor project, primary screen (AID 1086); details: higher = more signal;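 note: score merges 667 nm fluorescence with signal-to-noise of each printed compound spot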
[10] = binders of probe aHhip on microarray, primary screen, stem cell growth factor project, biochemical, small-molecule microarray, fluorescence 635/667 (AID 1087); details: higher = more signal;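 note: score merges spot fluorescence at 667nm with spot signal to noise ratio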
[11] = system: PRMT1 (protein arginine N-methyltransferase 1); experiment: small molecules binding arginine methyltransferase PRMT1 – biochemical, small-molecule microarray, 635 nm fluorescence, primary screen (AID 1088); details: higher = more signal;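 note: binding of Prmt1 protein to compounds spotted on small-molecule microarray slides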
[12] = growth effects on S. cerevisiae YJM789 – YJM789 clinical isolate, OD600, 24 h, basal, primary screen (AID 1089); details: higher = more signal, called active from +8 up or from −8 down;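 note: growth of clinical yeast isolate S. cerevisiae YJM 789 seeded 1000 cells per well; test concentration not given here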
[13] = S. pombe growth modifiers, basal conditions – strain 972, OD600, 24 h, no modulator, primary screen (AID 1090);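 note: basal condition with compound alone and no growth modifier present; test concentration not given here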; details: S. pombe 972 growth, higher = more signal, called active from +8 up or from −8 down
[14] = budding yeast growth modifiers under rapamycin – strain BY4716, OD600, 96 h, primary screen (AID 1091); note: test concentration not given here; details: S. cerevisiae BY4716 + rapamycin, higher = more signal, called active from +8 up or from −8 down
[15] = biological target: Torsin-1A-interacting protein 2 (Homo sapiens) (UniProt Q8NFQ8); experiment: small molecules binding lysate-expressed LULL1 – cell lysate, human LULL1 lysate, 635/667 nm fluorescence, primary screen (AID 1092); details: small-molecule microarray, hLULL1 lysate binding, 635 nm fluorescence; higher = more signal;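 note: probe is lysate of COS7 cells overexpressing human LULL1; score merges per-feature 667 nm fluorescence with signal-to-noise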
[16] = optical density change of DRC41 E. coli – strain DRC41, OD650, 24 h, E. coli filamentation project, primary screen (AID 1093);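 note: MC1000 strain lacking acrAB efflux and sulA so SOS filamentation is blocked; test concentration not given here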; details: E. coli DRC41 growth, higher = more signal, called active from +8 up or from −8 down
[17] = probe aLefty2 binding to arrayed compounds – biochemical, biotinylated probe, 635/667 nm fluorescence, primary screen (AID 1094); details: small-molecule microarray, higher = more signal;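 note: score merges spot fluorescence near 667 nm with spot signal-to-noise ratio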
[18] = system: Noggin (protein binding on small-molecule microarray); experiment: small molecules binding Noggin protein – biochemical, 635/667 nm fluorescence, primary screen (AID 1095); details: 635 nm fluorescence, higher = more signal;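 note: score merges 667 nm feature fluorescence with signal to noise over triplicate slides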
[19] = biological target: Neurogenic locus notch homolog protein 3 (Homo sapiens) (UniProt Q9UM47); experiment: small molecules binding NOTCH3 protein – biochemical, 635/667 nm fluorescence, primary screen (AID 1096); details: small-molecule microarray, 635 nm fluorescence, higher = more signal
[20] = probe aEGFR binding to arrayed compounds – biochemical, biotinylated probe, 635/667 nm fluorescence, primary screen (AID 1097); details: small-molecule microarray, higher = more signal;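 note: probe is a biotinylated anti-EGFR antibody binding compounds printed on slides; score combines fluorescence near 667 nm and signal to noise of each spot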

Neurogenic locus notch homolog protein 3 (Homo sapiens), sequence (Q9UM47 whole entry, looked up): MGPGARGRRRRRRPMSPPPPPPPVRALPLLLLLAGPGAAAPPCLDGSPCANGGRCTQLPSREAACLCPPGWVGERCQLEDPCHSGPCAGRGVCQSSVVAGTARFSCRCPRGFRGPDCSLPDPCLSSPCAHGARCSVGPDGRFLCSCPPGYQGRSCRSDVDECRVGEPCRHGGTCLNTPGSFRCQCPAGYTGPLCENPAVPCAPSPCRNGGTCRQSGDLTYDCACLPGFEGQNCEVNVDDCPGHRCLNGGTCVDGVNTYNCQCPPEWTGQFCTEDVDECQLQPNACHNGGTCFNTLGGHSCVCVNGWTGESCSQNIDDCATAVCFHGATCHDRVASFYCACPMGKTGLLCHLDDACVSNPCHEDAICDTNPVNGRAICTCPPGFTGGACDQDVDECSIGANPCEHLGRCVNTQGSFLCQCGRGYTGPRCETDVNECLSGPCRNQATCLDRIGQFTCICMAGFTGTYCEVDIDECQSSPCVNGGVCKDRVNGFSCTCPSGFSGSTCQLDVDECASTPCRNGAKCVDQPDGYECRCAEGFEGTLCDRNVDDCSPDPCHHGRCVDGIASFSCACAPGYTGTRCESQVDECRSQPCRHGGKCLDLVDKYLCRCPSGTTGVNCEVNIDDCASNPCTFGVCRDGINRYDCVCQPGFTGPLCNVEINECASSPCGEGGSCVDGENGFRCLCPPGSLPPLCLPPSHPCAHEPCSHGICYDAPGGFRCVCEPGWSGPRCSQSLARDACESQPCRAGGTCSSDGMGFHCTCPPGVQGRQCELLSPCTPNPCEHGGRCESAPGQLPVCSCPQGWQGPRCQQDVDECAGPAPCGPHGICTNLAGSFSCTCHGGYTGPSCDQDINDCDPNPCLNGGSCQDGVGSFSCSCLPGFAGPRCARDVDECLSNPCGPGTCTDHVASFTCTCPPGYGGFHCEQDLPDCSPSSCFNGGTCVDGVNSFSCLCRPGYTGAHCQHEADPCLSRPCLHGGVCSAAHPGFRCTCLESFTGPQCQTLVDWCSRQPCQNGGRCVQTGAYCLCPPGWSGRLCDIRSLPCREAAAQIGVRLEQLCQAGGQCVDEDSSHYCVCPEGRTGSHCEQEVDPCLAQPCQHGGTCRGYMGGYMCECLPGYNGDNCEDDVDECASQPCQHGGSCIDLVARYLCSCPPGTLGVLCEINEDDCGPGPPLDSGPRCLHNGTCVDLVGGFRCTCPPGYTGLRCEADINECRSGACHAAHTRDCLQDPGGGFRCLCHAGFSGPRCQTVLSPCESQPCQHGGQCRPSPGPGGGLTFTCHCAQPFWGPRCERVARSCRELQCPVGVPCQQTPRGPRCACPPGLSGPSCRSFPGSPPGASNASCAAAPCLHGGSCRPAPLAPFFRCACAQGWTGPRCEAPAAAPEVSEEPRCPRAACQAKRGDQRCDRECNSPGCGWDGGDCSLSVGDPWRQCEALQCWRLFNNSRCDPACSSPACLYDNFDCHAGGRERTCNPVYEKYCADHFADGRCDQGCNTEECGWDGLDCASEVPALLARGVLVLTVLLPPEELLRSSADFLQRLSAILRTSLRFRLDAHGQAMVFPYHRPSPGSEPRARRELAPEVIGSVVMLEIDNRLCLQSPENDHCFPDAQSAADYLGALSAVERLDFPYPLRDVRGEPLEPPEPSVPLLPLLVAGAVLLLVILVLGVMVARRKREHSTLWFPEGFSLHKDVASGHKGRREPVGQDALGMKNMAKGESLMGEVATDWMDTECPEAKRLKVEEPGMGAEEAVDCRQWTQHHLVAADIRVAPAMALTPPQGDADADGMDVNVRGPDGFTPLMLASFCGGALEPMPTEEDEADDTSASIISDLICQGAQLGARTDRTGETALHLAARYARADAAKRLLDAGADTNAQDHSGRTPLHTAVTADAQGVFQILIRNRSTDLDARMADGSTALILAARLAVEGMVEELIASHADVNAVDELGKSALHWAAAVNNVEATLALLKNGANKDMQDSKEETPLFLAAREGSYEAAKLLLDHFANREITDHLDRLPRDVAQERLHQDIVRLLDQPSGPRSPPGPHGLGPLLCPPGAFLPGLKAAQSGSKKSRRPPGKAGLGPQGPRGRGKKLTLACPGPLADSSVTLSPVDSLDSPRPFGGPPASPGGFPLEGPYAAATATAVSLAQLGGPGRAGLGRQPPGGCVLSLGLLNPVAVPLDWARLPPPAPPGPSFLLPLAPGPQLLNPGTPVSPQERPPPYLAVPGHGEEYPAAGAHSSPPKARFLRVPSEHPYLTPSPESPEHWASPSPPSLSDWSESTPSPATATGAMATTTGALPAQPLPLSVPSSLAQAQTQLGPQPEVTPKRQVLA
Neurogenic locus notch homolog protein 2 (Homo sapiens), sequence (Q04721 whole entry, looked up, canonical isoform): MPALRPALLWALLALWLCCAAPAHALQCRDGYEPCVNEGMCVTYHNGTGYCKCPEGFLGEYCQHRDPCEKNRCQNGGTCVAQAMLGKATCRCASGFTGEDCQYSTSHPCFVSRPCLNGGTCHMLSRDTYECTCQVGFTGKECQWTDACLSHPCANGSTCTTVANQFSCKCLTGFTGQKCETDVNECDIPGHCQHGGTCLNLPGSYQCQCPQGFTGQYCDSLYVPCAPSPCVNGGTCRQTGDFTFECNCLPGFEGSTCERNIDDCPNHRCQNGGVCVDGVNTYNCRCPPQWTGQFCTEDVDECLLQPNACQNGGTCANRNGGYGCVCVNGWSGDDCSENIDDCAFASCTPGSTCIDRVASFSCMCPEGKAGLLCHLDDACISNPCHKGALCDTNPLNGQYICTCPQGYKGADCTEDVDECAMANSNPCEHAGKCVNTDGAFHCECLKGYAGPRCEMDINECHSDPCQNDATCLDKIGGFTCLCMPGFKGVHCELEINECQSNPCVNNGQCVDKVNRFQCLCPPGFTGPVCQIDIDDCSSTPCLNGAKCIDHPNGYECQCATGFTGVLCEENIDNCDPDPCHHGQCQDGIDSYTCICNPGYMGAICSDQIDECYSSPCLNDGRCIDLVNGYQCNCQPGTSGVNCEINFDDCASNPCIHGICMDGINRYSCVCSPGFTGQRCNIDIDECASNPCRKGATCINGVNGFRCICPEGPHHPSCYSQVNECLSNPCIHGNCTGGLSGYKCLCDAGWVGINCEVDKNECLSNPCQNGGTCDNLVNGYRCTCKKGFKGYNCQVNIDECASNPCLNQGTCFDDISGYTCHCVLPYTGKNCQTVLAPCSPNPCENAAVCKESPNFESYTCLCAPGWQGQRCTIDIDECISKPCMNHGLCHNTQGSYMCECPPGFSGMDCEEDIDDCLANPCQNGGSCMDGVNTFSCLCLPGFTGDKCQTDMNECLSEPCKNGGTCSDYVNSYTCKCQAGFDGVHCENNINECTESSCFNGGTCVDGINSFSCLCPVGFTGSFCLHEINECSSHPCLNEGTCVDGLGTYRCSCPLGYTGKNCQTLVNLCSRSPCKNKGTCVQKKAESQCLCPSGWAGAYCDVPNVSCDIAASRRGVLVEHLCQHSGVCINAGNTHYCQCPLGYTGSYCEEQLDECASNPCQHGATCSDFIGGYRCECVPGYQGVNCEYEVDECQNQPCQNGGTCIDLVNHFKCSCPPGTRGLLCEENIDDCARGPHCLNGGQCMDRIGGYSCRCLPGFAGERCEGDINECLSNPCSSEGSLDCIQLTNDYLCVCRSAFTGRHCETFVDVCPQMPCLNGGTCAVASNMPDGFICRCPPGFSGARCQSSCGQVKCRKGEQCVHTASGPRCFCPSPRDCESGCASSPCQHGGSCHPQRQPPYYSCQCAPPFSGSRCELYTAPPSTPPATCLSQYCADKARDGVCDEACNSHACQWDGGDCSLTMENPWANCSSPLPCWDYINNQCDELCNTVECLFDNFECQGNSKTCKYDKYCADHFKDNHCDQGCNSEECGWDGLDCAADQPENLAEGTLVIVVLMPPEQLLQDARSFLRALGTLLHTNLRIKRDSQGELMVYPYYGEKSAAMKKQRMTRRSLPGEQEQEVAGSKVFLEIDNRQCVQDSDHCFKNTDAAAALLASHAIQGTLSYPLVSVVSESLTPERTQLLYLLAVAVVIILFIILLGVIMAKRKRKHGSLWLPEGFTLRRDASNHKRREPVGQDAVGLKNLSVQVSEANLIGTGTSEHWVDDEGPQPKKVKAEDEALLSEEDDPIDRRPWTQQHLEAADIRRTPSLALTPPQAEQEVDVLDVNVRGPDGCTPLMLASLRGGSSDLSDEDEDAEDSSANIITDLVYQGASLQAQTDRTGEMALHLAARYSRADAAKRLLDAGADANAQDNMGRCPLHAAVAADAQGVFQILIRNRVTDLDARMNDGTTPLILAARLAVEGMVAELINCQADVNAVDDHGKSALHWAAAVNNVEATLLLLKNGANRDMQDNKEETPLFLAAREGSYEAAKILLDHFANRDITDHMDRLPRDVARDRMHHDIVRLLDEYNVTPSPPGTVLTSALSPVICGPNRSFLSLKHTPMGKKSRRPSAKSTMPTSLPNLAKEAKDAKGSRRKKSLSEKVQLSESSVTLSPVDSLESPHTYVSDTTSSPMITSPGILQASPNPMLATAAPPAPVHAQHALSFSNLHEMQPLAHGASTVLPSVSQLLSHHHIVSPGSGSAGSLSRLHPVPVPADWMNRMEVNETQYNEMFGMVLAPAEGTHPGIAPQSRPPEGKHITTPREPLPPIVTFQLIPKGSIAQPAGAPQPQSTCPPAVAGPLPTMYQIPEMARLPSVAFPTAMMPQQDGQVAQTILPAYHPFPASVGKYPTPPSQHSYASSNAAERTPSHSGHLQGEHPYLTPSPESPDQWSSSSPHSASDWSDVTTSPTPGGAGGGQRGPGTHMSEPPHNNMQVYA

| SMILES | composite z-score [1] | composite z-score [2] | composite z-score [3] | composite z-score [4] | composite z-score [5] | composite z-score [6] | composite z-score [7] | z-score [8] | composite z-score [9] | composite z-score [10] | composite z-score [11] | z-score [12] | z-score [13] | z-score [14] | composite z-score [15] | z-score [16] | composite z-score [17] | composite z-score [18] | composite z-score [19] | composite z-score [20] |
| --- | --- | --- | --- | --- | --- | --- | --- | --- | --- | --- | --- | --- | --- | --- | --- | --- | --- | --- | --- | --- |
| Cc1ccc(N2C(=O)c3ccccc3[C@@H](C(=O)NCC(F)(F)F)[C@@H]2c2ccc(CO)cc2)nc1 | 1.83 | -1.33 | -0.195 | -1.11 | -2.11 | 1.15 | 1.26 | -0.307 (inactive) | -0.869 | -0.539 | -0.359 | -0.678 (inactive) | -1.24 (inactive) | 3.03 (inactive) | -0.338 | 1.08 (inactive) | 0.0143 | -2.15 | -1.01 | -0.157 |
| C[N+](C)(C)CCCCNC(=O)[C@@H]1C[C@@H]2C(=O)N3CCC[C@H]3C(=O)N2[C@@H]1c1cccc(OCCO)c1 | -0.215 | 1.3 | -0.148 | 0.712 | -0.145 | 0.837 | 1.03 | 1.19 (inactive) | 0.209 | 0.171 | 0.869 | -1.09 (inactive) | -1.74 (inactive) | -2.42 (inactive) | 0.381 | 1.54 (inactive) | -0.123 | 1.64 | 0.751 | 0.0051 |
| O=C1O[C@@H](c2ccccc2)[C@@H](c2ccccc2)N2[C@@H](c3ccccc3OCCO)[C@]3(C(=O)Nc4ccc(C#CC5=CCCCC5)cc43)[C@@H](C(=O)O)[C@H]12 | 0.294 | 0.416 | 0.0248 | 0.627 | 1.44 | 0.391 | 1.1 | -1.6 (inactive) | 0.415 | -0.226 | 1.34 | 2.48 (inactive) | -0.608 (inactive) | 0.341 (inactive) | 1.83 | 2.04 (inactive) | 0.0748 | 0.269 | 1.05 | -0.0321 |
| CCCC=C(CCC)[C@@H](NC(=O)c1ccc(C(F)(F)F)cc1)c1ccccc1 | -0.0795 | 0.333 | -0.0483 | -0.195 | 0.237 | -0.256 | 0.113 | 2.78 (inactive) | 0.587 | -0.0296 | 0.626 | 0.562 (inactive) | -0.502 (inactive) | 1.62 (inactive) | 2.03 | -0.773 (inactive) | -0.0038 | -0.0491 | 0.417 | -0.0565 |
| COc1cc2c(cc1OC)CN(C(=O)[C@H]1[C@@H]3C(=O)O[C@@H](c4ccccc4)[C@@H](c4ccccc4)N3[C@@H](c3ccccc3OCCO)[C@]13C(=O)Nc1ccc(C#CC4(O)CCCCCC4)cc13)CC2 | -0.0648 | 0.705 | 0.0605 | 1.01 | 1.1 | 1.76 | 1.35 | -2.24 (inactive) | 0.319 | 0.245 | 1.55 | 1.71 (inactive) | 0.519 (inactive) | 4.28 (inactive) | 2.83 | 2.54 (inactive) | 0.0028 | 1.19 | 1.11 | 0.0965 |
| CC(=O)NCCCC[C@@H]1NC(=O)[C@H]2C[C@@H](C(=O)NCCCCCCN(C)C)[C@@H](c3cccc(OCCO)c3)N2C1=O | 0.0256 | 2.05 | 0.0996 | 1.24 | 1.54 | 0.681 | 1.35 | 2.92 (inactive) | 0.861 | 0.0053 | 1.53 | -1.05 (inactive) | -0.36 (inactive) | -0.391 (inactive) | 3.07 | 0.0161 (inactive) | 0.536 | 1.87 | 1.02 | 0.539 |
| Cc1ccc(N2C(=O)c3ccccc3[C@](C)(C(=O)NCC(C)C)[C@@H]2c2ccc(CO)cc2)nc1 | 0.572 | -0.48 | 0.0988 | -0.662 | -1.02 | -1.05 | 1.4 | 0.613 (inactive) | -0.542 | 0.74 | -0.644 | 0.42 (inactive) | 0.374 (inactive) | 1.43 (inactive) | -1.71 | -0.277 (inactive) | 0.456 | -1.22 | -1.62 | 0.32 |
| CO[C@@H]1COC(=O)[C@H](COCc2ccccc2)NC(=O)CC=C[C@@H](C)[C@H](OC)COC(=O)[C@H](COCc2ccccc2)NC(=O)CC=C[C@H]1C | -0.594 | 0.334 | -0.138 | -0.0596 | 0.0136 | 0.567 | -0.618 | -0.496 (inactive) | -0.0224 | -0.0994 | 0.0472 | 0.982 (inactive) | -0.371 (inactive) | 0.921 (inactive) | -0.0267 | -0.405 (inactive) | -0.226 | 0.63 | -0.511 | -0.0605 |
| COc1cc([C@@H]2N[C@H](C(=O)O)Cc3c2[nH]c2ccccc32)cc(OC)c1OC | -0.534 | 0.55 | -0.0806 | 0.28 | 0.507 | 0.0318 | -0.205 | -0.643 (inactive) | -0.134 | 0.338 | -0.504 | -0.258 (inactive) | -0.581 (inactive) | -0.611 (inactive) | 0.235 | 0.233 (inactive) | -0.123 | 0.367 | 0.475 | -0.0069 |
| CCCN1C(=O)[C@@]2(CCS(=O)(=O)c3ccccc3)N=C(c3ccc(OCCCO)cc3)O[C@H]2c2ccccc21 | 0.309 | 0.437 | 0.0127 | 0.136 | 0.728 | 1.72 | 1.36 | -3.15 (inactive) | 0.328 | 0.0722 | 1.53 | 0.817 (inactive) | 0.69 (inactive) | 4.5 (inactive) | 2.8 | 0.341 (inactive) | 0.0686 | 1.03 | 1.09 | -0.0118 |
